The full list was thinned out, with hits kept by preference.
IDE exosite inh: exo-site inhibitors of human insulin-degrading enzyme. P14735. purified IDE, FL-6b probe fluorescence polarization; stronger effect = lower value. z-score at 20 µM. 17,000 compounds, 6.3% hits. AID 1259349;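 active = z-score of -3 or lower, meaning strong loss of probe binding signal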;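 note: His-tagged human IDE residues 42-1019 made in E. coli with 30 nM FL-6b probe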
* hit, by the source's call; ! = not confirmed by another sample.

SMILES	IDE exosite inh
COc1ccc(C#Cc2ccc([C@H]3[C@H]4CN(C(C)=O)CC(=O)N4[C@H]3CO)cc2)cc1	2.7
O=C(CC1CC1)N1CC(=O)N2[C@H](CO)[C@@H](c3ccc(-c4cccnc4)cc3)[C@H]2C1	1.4
CN1c2ccc(Br)cc2[C@H]2[C@H](CCN2C(=O)C2CCC2)[C@H]1CO	1.5
Cc1cccc(-c2ccc([C@@H]3[C@@H](CO)N4C(=O)CN(C(=O)c5cccnc5)C[C@@H]34)cc2)c1	-13*
O=C1CN(S(=O)(=O)Cc2ccccc2)C[C@H]2[C@@H](c3ccc(C#Cc4ccccc4)cc3)[C@@H](CO)N12	-3.5*
N#C[C@@H]1[C@@H](c2ccc(C#Cc3ccccc3F)cc2)[C@H](CO)N1C(=O)C1CCCCC1	1.4
COc1ccc(C[C@H]2CCn3cc(nn3)COCCCNC2=O)cc1	0.76
C/C=C/c1ccc([C@H]2[C@@H](CO)N(c3nc(C)c(C)s3)[C@@H]2CNCC(C)C)cc1	-0.97
O=C(c1ccccc1)N1CC(=O)N2[C@H](CO)[C@@H](c3ccc(C#Cc4ccccc4)cc3)[C@H]2C1	3.1
O=C(c1ccc(F)cc1)N1CC(=O)N2[C@@H](CO)[C@H](c3ccc(C#CCC4CCCC4)cc3)[C@@H]2C1	0.64
N#Cc1ccc(-c2ccc([C@@H]3[C@@H](CO)N4C(=O)CNC[C@@H]34)cc2)cc1	0.64
COc1ccccc1-c1ccccc1[C@H]1[C@@H](C#N)N(C(=O)C2CCC2)[C@H]1CO	0.26
COCC(=O)NC[C@@H]1N[C@@H](CO)[C@H]1c1ccc(C2=CCCCC2)cc1	1.9
CCCNC(=O)N1CCC2(CC1)CN(C(=O)COC)[C@H](CO)c1[nH]c3cc(OC)ccc3c12	-0.62
C/C=C/c1ccc([C@H]2[C@@H](CO)N(CCC)[C@@H]2CNC(=O)NC2CCCC2)cc1	1.8
COc1ccc(-c2ccc3n(c2=O)C[C@@H]2[C@@H](CO)[C@H](C(=O)N(C)C)[C@H]3N2Cc2cncnc2)cc1	0.7
O=C(Nc1ccc2c(c1)[C@H]1C[C@@H](CC(=O)N3CCCCC3)O[C@H](CO)[C@H]1O2)NC1CCCCC1	-0.21
OC[C@H]1[C@H](c2ccc(C#CC3CCCC3)cc2)[C@@H]2CN(CCC(F)(F)F)CCCCN12	4.3
O=C(C1CCOCC1)N1C[C@@H]2N[C@H](C1)C2c1ccc(-c2ccccc2F)cc1 (stereo not given in full)	-3*!
O=S(=O)(Cc1ccccc1)N1CCCCN2[C@H](CO)[C@H](c3ccc(-c4cccnc4)cc3)[C@H]2C1	2.6
O=C(c1cccnc1)N1CCCCN2[C@@H](CO)[C@H](c3ccc(C#Cc4ccccn4)cc3)[C@@H]2C1	-7.7*
CC(C)C#Cc1ccc([C@@H]2[C@H]3CN(C(=O)Cc4cccnc4)CC(=O)N3[C@H]2CO)cc1	-1.3
O=C(O)C[C@@H]1C[C@@H]2c3cc(NC(=O)Cc4ccncc4)ccc3O[C@@H]2[C@H](CO)O1	0.84
CCCC(=O)N1CCC2(CC1)CN(Cc1ccc(Cl)cc1)[C@H](CO)c1[nH]c3cc(OC)ccc3c12	-3.6*
O=C(CN1CCOCC1)N1CCCCN2[C@H](CO)[C@@H](c3ccc(C#Cc4ccccc4F)cc3)[C@@H]2C1	-2.9
SMILES	IDE exosite inh
O=C(Nc1ccccc1)N1CCCCN2[C@H](C1)[C@H](c1ccc(C#Cc3ccccc3)cc1)[C@@H]2CO	-0.69
Cc1cc(C(=O)Nc2ccc3c(c2)C(=O)N(C)[C@H]2CC[C@@H](CC(=O)NCc4ccc(-c5ccccc5)cc4)O[C@H]2CO3)no1	0.0011
COc1ccccc1-c1ccc([C@H]2[C@@H](CO)N3CCCCN(C(=O)c4ccncc4)C[C@@H]23)cc1	-1.1
COc1cccc(-c2ccc([C@H]3[C@@H](CO)N4C(=O)CN(C(=O)CN5CCOCC5)C[C@@H]34)cc2)c1	-3.5*
O=S(=O)(c1ccc(F)cc1)N1C[C@@H]2N[C@H](C1)C2c1ccc(/C=C/c2ccccc2)cc1 (stereo not given in full)	0.82
CCCC#Cc1ccc([C@H]2[C@@H](CO)N3CCCCN(Cc4ccncc4)C[C@H]23)cc1	-1.6
Cc1noc(C)c1NC(=O)Nc1ccc2c(c1)C(=O)N(C)[C@@H]1CC[C@H](CC(=O)N[C@H]3CCN(Cc4ccccc4)C3)O[C@@H]1CO2	-0.21
COc1ccc(C(=O)Nc2ccc3c(c2)C(=O)N(C)[C@@H]2CC[C@H](CC(=O)NCC4CC4)O[C@H]2CO3)cc1	0.33
N#C[C@H]1[C@H](c2ccc(C#Cc3ccccc3F)cc2)[C@@H](CO)N1C(=O)c1cccnc1	-5.5*
O=C(C1CC1)N1CC(=O)N2[C@H](C1)[C@@H](c1ccc(C#Cc3cccc(F)c3)cc1)[C@@H]2CO	-2.9
COc1cccc(NC(=O)Nc2ccc3c(c2)C(=O)N(C)C[C@@H](OC)[C@H](C)CN[C@@H](C)CO3)c1	0.18
CCCC#Cc1ccc([C@@H]2[C@@H](CO)N3CCCCN(Cc4ccncc4)C[C@H]23)cc1	3.3
CC(C)[C@@H]1COCc2cn(nn2)CCC[C@@H](C)C(=O)N1	2

Source: PubChem (Broad Institute)
